Laboratory results reported in PubChem BioAssay (EPA / NIEHS).
Results filed as inconclusive are left out. Active and inactive are the calls of the source. Rule for the calls: active = hit-call score of the fitted dose curve at least 0.9, where 1 is the maximum; inconclusive = response in the unintended direction; inactive = score below 0.9.

Experiments:
[1] = TOX21_p53_BLA_p2_viability: Viability Assessment in the Tox21 HCT-116 p53 Agonism Beta-lactamase Assay, Phase 2 (AID 2283591);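 note: compound exposure lasted 16 h at 37 °C; actives lower the ATP signal meaning cytotoxicity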
Outline: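 HCT116 p53-bla cells, 4000/well, dosed after 5 h plating (217-fold dilution of DMSO stocks) and incubated 16 h at 37C. Viability taken as cellular ATP by CellTiter-Glo luminescence after 30 min RT; signal loss marks cytotoxicity.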

[2] = molecular target: Cellular tumor antigen p53 (Homo sapiens) (UniProt P04637); test: TOX21_p53_BLA_p2_ratio: Tox21 HCT-116 p53 Agonism Beta-lactamase Assay, Ratio, Phase 2 (AID 2283592)
Chain of Cellular tumor antigen p53 (Homo sapiens) (P04637 whole entry, looked up): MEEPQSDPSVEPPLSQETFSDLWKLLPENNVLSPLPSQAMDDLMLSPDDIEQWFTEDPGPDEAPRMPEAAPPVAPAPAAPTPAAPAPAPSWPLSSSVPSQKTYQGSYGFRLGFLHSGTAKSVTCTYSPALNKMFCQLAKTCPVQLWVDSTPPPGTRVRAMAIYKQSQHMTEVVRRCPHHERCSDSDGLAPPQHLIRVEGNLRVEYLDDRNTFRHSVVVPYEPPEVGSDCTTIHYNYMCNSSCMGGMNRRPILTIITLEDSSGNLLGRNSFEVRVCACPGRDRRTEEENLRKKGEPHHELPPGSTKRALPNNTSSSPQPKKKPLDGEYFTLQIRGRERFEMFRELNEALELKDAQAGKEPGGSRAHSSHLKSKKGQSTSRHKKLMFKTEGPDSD
Outline: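 DMSO-normalized, positive-direction endpoint derived from the 460 nm/530 nm FRET ratio in HCT116 p53 beta-lactamase reporter cells exposed 16 h at 37C and loaded with CCF4-AM for 2 h.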

[3] = TOX21_p53_BLA_p3_viability: Viability Assessment in the Tox21 HCT-116 p53 Agonism Beta-lactamase Assay, Phase 3 (AID 2283593);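 note: cells exposed to compound for 16 h before reading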
Outline: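 HCT116 cells, 4000/well, dosed 5 h after plating by pin transfer (217-fold dilution from DMSO stock) and incubated 16 h at 37C, 5% CO2. Viability read as ATP luminescence with CellTiter-Glo after 30 min at room temperature.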

[4] = TOX21_p53_BLA_p4_viability: Viability Assessment in the Tox21 HCT-116 p53 Agonism Beta-lactamase Assay, Phase 4 (AID 2283597);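 note: hits lower the luminescence signal meaning cytotoxicity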
Outline: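 In this multiplexed secondary endpoint, HCT116 cells (4000 per well, compound at 5 h, 16 h treatment) received CellTiter-Glo after the beta-lactamase read. Luminescence after 30 min RT reflects ATP, and falling signal marks cytotoxicity.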

[5] = molecular target: Cellular tumor antigen p53 (Homo sapiens) (UniProt P04637); test: TOX21_p53_BLA_p3_ratio: Tox21 HCT-116 p53 Agonism Beta-lactamase Assay, Ratio, Phase 3 (AID 2283596)
Outline: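 Cells were seeded at 4000/well, rested 5 h at 37C, then dosed with DMSO compound solutions (217-fold dilution) for 16 h. CCF4-AM substrate was loaded for 2 h at room temperature, and the 460/530 nm emission ratio was fitted for gain of signal versus DMSO.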

[6] = TOX21_p53_BLA_p5_viability: Viability Assessment in the Tox21 HCT-116 p53 Agonism Beta-lactamase Assay, Phase 5 (AID 2283600)
Outline: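 Here cell health was gauged by ATP levels in wells holding 4000 cells, each treated 16 h with DMSO-delivered compounds at 217-fold dilution; reduced luminescence marked toxicity.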

[7] = molecular target: Cellular tumor antigen p53 (Homo sapiens) (UniProt P04637); test: TOX21_p53_BLA_p4_ratio: Tox21 HCT-116 p53 Agonism Beta-lactamase Assay, Ratio, Phase 4 (AID 2283601)
Outline: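 HCT-116 p53 beta-lactamase reporter cells (4000/well) preincubated 5 h, then compound (217-fold dilution of DMSO stock) for 16 h at 37C. CCF4-AM substrate added 2 h at room temperature; 460/530 nm emission ratio fitted upward versus DMSO.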

PGR (gene 5241) = PGR (gene 5241) (UniProt P06401); test: TOX21_PR_BLA_Followup_Antagonist_ratio: Tox21 HEK293 Progesterone Receptor (PR) Antagonism Beta-lactamase Follow-Up Assay, Ratio (AID 2283934);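 note: PR-UAS-bla HEK293T cells stimulated with 1 nM R5020 agonist for 16 hr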
Chain of PGR (gene 5241) (P06401 whole entry, looked up): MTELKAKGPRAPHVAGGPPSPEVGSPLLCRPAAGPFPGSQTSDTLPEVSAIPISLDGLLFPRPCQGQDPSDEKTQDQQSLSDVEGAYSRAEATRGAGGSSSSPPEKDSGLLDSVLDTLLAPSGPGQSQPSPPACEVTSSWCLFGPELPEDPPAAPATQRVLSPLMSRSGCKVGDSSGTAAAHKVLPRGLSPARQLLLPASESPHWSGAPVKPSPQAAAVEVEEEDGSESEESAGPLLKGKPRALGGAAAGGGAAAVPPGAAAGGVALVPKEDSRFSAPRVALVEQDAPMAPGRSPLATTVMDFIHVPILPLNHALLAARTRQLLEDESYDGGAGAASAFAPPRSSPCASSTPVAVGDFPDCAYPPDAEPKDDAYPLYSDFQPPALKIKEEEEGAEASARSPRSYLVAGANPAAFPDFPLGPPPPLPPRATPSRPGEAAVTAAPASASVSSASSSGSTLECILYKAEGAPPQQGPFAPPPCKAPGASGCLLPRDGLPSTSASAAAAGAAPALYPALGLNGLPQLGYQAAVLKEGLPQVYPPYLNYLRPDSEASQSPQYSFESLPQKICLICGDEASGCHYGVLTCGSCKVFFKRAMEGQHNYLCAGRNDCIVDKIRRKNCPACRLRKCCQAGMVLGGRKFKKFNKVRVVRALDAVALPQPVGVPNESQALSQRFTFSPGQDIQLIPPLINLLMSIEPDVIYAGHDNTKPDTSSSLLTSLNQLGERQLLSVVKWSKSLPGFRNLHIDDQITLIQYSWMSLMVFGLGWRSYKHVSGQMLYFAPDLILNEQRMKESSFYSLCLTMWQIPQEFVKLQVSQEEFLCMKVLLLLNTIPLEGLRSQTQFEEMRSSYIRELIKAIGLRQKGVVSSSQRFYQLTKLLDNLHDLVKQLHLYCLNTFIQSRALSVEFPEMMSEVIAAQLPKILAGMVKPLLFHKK
Outline: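 Readout is the blue/green (ch2/ch1) substrate cleavage ratio after 2 hours at room temperature, following 16 hr co-treatment of PR-bla HEK293T cells with compound and 1nM promegestone. Multiplexed CellTiter-Glo viability flags cytotoxicity; DMSO baseline.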

[8] = molecular target: Cellular tumor antigen p53 (Homo sapiens) (UniProt P04637); test: TOX21_p53_BLA_p5_ratio: Tox21 HCT-116 p53 Agonism Beta-lactamase Assay, Ratio, Phase 5 (AID 2283599)
Outline: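 HCT-116 p53-bla cells (4000/well) plated 5 h, dosed with compound (217-fold DMSO dilution) for 16 h at 37 C; CCF4-AM substrate 2 h at room temperature. Activity is the 460/530 nm emission ratio (405 nm excitation), fitted in gain-of-signal direction versus DMSO.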

Measured: outcome

C[N+](C)(CCCCCC[N+](C)(C)C1c2ccccc2-c2ccccc21)C1c2ccccc2-c2ccccc21
inactive: [1] | [2] | [3] | [4]

CC(=O)OCC(=O)[C@@]1(O)CCC2C3CCC4=CC(=O)CC[C@]4(C)C3C(O)C[C@@]21C (stereo partly specified)
not listed: [4] | [8]
inactive: all other assays above

CC1(C)C2CC[C@]3(C)[C@H](C(=O)C=C4[C@@H]5C[C@@](C)(C(=O)O)CC[C@]5(C)CC[C@]43C)[C@@]2(C)CC[C@@H]1O[C@H]1O[C@H](C(=O)O)[C@@H](O)[C@H](O)[C@H]1O[C@@H]1O[C@H](C(=O)O)[C@@H](O)[C@H](O)[C@H]1O (stereo partly specified)
inactive: [1] | [2] | [3] | [4]

C[C@H]1C[C@H]2[C@@H]3CCC4=CC(=O)C=C[C@]4(C)[C@H]3C(=O)C[C@]2(C)[C@@]1(O)C(=O)CO
inactive: [1] | [2] | [3] | [4] | [8]

O=C(CCCCC(=O)Nc1c(I)cc(I)c(C(=O)O)c1I)Nc1c(I)cc(I)c(C(=O)O)c1I
inactive: [1] | [2] | [3] | [4] | [8]

CC(=O)N(O)CCCCCNC(=O)CCC(=O)N(O)CCCCCNC(=O)CCC(=O)N(O)CCCCCN
inactive: [1] | [2] | [3] | [5] | [7]

COc1cc(C(=O)OC(COCCC(C)C)CN2CCOCC2)cc(OC)c1OC (stereo unspecified)
inactive: [1] | [2] | [3] | [4]

COc1cc(Br)c(C[N+]2(CCOCCC3CCC4CC3C4(C)C)CCOCC2)cc1OC (stereo unspecified)
not listed: [5] | [7] | PGR (gene 5241)
inactive: all other assays above

O=C(CCCN1CCN(c2ccccn2)CC1)c1ccc(F)cc1
not listed: [4] | PGR (gene 5241) | [8]
inactive: all other assays above
